# PubChem BioAssay (NCI)
# This is part of a sample that, as a whole, favours compounds with a hit. Of some 79,000 tested, about 15% had one in any assay. Unmarked numbers belong to inactive results. No stated cut-off is given here; in the data, active means growth inhibition above about 70%; inactive means the rest.
# Assay: NCI Yeast Anticancer Drug Screen. Data for the cln2 rad14 strain (AID 165);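 further: 0% = growth equal to vehicle treated cultures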
# Conditions: S. cerevisiae cln2 rad14 strain, at 5.0 µM (retest, dose inferred, filed as 0.5), hits give high values
# Outline: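 The screen exposed genetically defined yeast (cln2 rad14) to test compounds and scored growth inhibition relative to vehicle-treated controls.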
row,Structure (SMILES),growth inhibition
1,CCOP(=O)(OCC)C(Cc1ccccc1)N=C(c1ccccc1)c1ccccc1 (centres undefined),-1%
2,CCc1ncnc2cc(OCC3CO3)c(OC)cc12 (centres undefined),17%
3,CCOC(=O)[C@H]1Nc2ccccc2C2c3ccccc3CC21 (some centres undefined),13%
4,O=CNc1ccc2c(c1)C(=O)c1ccccc1-2,-15%
5,CCOc1ccc2c(c1)c(CC(=O)O)cn2C,-47%
6,OC1CSCCCSCCSCCCSC1,12%
7,N#Cc1c(N)[nH]c2ccc(Sc3ccccc3)cc12,-3%
8,Cc1ccc(-c2ccc(Nc3c4ccccc4nc4ccccc34)cc2)cn1,37%
9,c1ccc2c(c1)NC(NC1Nc3ccccc3N1)N2,13%
10,OC(COc1cccc2ccccc12)CN1CCOCC1 (centres undefined),14%
11,CCC/C(Cl)=N\OC(=O)Nc1ccc(Br)cc1,-22%
12,COc1ccc(/C=C2\SC(=S)N(/C=C/c3nc4ccccc4[nH]c3=O)C2=O)cc1OC,-30%
13,O=C(NNc1ccnc2cc(Cl)ccc12)/C(=C\c1ccccc1Cl)NC(=O)c1ccccc1,8%
14,CSC1=NNC(SC)=NN1,61%
15,Cc1c(C2=C(Br)C(=O)N(C)C2=O)c(=O)n(C)c(=O)n1C,20%
16,NCCNc1ccc(NCCN)c2c1C(=O)c1c(O)ccc(O)c1C2=O,21%
17,Cn1c(=O)c(-c2ccccc2)c(N=[N+]=[N-])c2ccccc21,23%
18,CCCCCCCCCCCCCCCCCCOCC(O)COP(=O)(O)OCC1OC(n2cc(F)c(=O)[nH]c2=O)CC1O (centres undefined),1%
19,CCS(=O)(=O)c1ccc(/C=C/C=N/NC(=S)NCC(C)C)cc1,-7%
20,CCC(=O)Oc1c(Cl)cc(Cl)c2ccccc12,-16%

row,Structure (SMILES),growth inhibition
1,COc1cc2c3c(cccc3c1)C(=O)N(CCN(C)C)C2=O,0%
2,CN(C)c1ccc(C(C#N)=C(C#N)C#N)cc1,-45%
3,O=C(CCCN1CCC2(CC1)CC(=O)N(N1CCCCCC1)C2=O)c1ccc(F)cc1,63%
4,O=C1C2C(C(=O)N1c1ccc(OCc3ccccc3)cc1)C1c3ccccc3C2C2CCCCN21 (centres undefined),-14%
5,CCN(CC)CCC(=O)c1ccc(Oc2ccc(F)cc2)cc1,21%
6,O=Nc1c(NO)ccc2nn(-c3ccccc3)nc12,37%
7,CC(=O)SCCC[Si](C)(C)CCCSC(C)=O,-6%
8,O=C(O)C1CCCCC1c1c2ccc(=O)c(O)c-2oc2c(O)c(O)ccc12 (centres undefined),-21%
9,Cc1ccc(NN(NC(=O)OC(C)C)C(=O)OC(C)C)cc1,14%
10,O=C1c2ccccc2C(=O)c2cc(CBr)ccc21,33%
11,Cc1c(C(Cc2ccccc2N(C)C(=O)/C=C\C(=O)O)c2c[nH]c3ccccc23)c2ccccc2n1C (centres undefined),38%
12,CC(C)/C(Cl)=N\OC(=O)Nc1ccc(F)cc1,27%
13,O=C1OC(=O)C2CCCC3CCCC1C32 (centres undefined),15%
14,CCOC(=O)C(NC(=O)c1ccccc1)(N1CCN(c2cc3c(cc2F)c(=O)c(C(=O)O)cn3C2CC2)CC1)C(F)(F)F (centres undefined),41%
15,COc1ccc(NC(=S)N/N=C(\c2ccccc2)c2ccccn2)cc1,33%
16,C=CCC1=C(C)C(OC(=O)/C=C/c2ccccc2)CC1=O (centres undefined),17%
17,NNc1c(F)c(F)cc(F)c1F,21%
18,COP(=O)(OC)/C(=C\C1=CN(C(c2ccccc2)(c2ccccc2)c2ccccc2)CN1)NC=O,3%
19,COC(=O)c1cc(-c2ccc(C)cc2)[nH]c(=O)c1C#N,30%
